MARV entry inh: blocks Marburg virus binding to or entry into cells. Marburg virus pseudotyped entry inhibition, cell reporter. Potency, µM (top dose mostly 37.8 µM), inactives show at the highest dose activity change, negative = inhibition, hits mostly inhibitors. actives 1.8% (n = 300,000). AID 540276; calls by dose curve; tested in HEK293 cells; further: potency means the concentration at half of the fitted maximal effect
HCV inhibitor: HCV inhibition | Huh7.5.1 HCVcc-Cre infection, luciferase reporter, 44 h | Potency, µM (doses to about 41.8 µM), inactives show top-dose activity change, negative = inhibition, hits mostly inhibitors | actives 3.4% (n = 340,000); active means well fitted inhibition curve with a large enough effect; inconclusive means small, poorly fitted or top-dose-only effect, or another doubt; inactive means no such curve, though single readings can be large or run the other way; further: potency means the concentration at half of the fitted maximal effect
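Whole-lifecycle infectious HCVcc-Cre system; cells 1,000/well, compound then virus (~0.5 moi) added 4 h after plating, 44 h culture. Luciferase read 15 sec following 15 min substrate incubation, room temp.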
FMDV antiviral: antivirals against foot and mouth disease virus | FMDV antiviral cell-based qHTS | actives 1.2% (n = 410,000) | Potency, µM (series often up to 57.9 µM), without a hit: at the top dose activity change, negative = inhibition, actives largely listed as inhibitors; calls by dose curve; tested in HEK293T cells; further: read-out not given here; potency means the concentration at half of the fitted maximal effect; nearly all actives have a fitted effect of over 45% in size
LASV entry inh: Lassa virus entry inhibition | Lassa virus pseudotype entry inhibition, cell reporter | Potency, µM (titrated, usually from 37.9 µM), without a hit: at the highest dose activity change, negative = inhibition, hits mostly inhibitors | actives 1.2% (n = 300,000) | AID 540256; calls by dose curve; tested in HEK293 cells; further: potency means the concentration at half of the fitted maximal effect; nearly all actives have a fitted effect of over 50% in size
HCMV inh: human cytomegalovirus inhibition | HFF cells, HCMV-luciferase reporter, 72 h; hits give low values | actives 4.5% (n = 410,000) | AID 1259415 | activity change, negative = inhibition, % at 57.5 µM; in the data active means activity change below about -60%; inconclusive means no clear call, values can overlap the other calls; inactive means above about -39%
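Inhibition of viral replication was scored as loss of reporter luminescence in HFFs infected with HCMV-luciferase (MOI 1 PFU/cell) for 72 h; compounds tested at 2 doses, normalized to buffer and Salinomycin controls.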
Starred values were filed as active, the others as inactive; ? = inconclusive; . = no result shown; + = active, no number; ! = not active in a repeat; [ ] = remark or other dose. Most compounds without a hit are left out; they make up all but 7.9% or so of the library. On the % scale 0 is the no-effect control and ±100 the full control effect.

SMILES	MARV entry inh	HCV inhibitor	FMDV antiviral	LASV entry inh	HCMV inh
C=CCOC(=O)c1[nH]c2c(c1C)C(=O)CC(c1cc(OC)c(OC)c(OC)c1)C2 (stereo not drawn)	?	?	11µM*	?	.
COc1cc(-c2cc3n(C)c(C)c(CCC(=O)NCc4ccccc4)c(=O)n3n2)cc(OC)c1OC	.	.	1%	18%[46.1 µM]	73
C=CCN1C(=O)[C@@]2(CC(C)=CC[C@@H](C)O2)c2c(Br)cccc21	3%[14.2 µM]	.	.	.	.
COc1cccc(NC(=O)c2oc3ccccc3c2NC(=O)c2ccc(C(F)(F)F)cc2)c1	5%[46.1 µM]	.	3%	21%[46.1 µM]	5
CCOCc1cnc(C)nc1NCC(=O)c1c(C)[nH]c2cc(C)ccc12	1%	-13%	.	-1%	-101*
O=[N+]([O-])c1cc(-c2nnc(N3CCOCC3)c3ccccc23)ccc1N1CCOCC1	.	?	?	.	-36
Cc1cc(C)c(S(=O)(=O)NCCc2sc3nc(-c4ccc(F)cc4)nn3c2C)c(C)c1	.	.	30%	24%[46.1 µM]	-60*
CCSC1(SCC)N=C(N)C2(C#N)C(c3ccc(OC)c(OC)c3OC)C12C#N (stereo not drawn)	?	8.9µM*	25µM*	?	3
COc1cccc(NC(=O)Cn2c(=O)n(CCC(=O)NCc3ccccc3OC)c(=O)c3ccccc32)c1	13%[46.1 µM]	.	-7%	?	-10
O=C(O)c1cccc(N2C(=O)C=CC2=O)c1	.	.	-14%	.	-17
COc1ccc(CC(=O)NCCc2sc(-c3ccc(Cl)cc3)nc2C)cc1OC	.	.	0%	-12%[46.1 µM]	-1
COc1ccc(S(=O)(=O)Oc2ccc3ccccc3c2)cc1	-2%	?	-6%	?	-20
COc1ccc(-n2cnnc2SCC(=O)Nc2cc(C(C)(C)C)nn2-c2ccccc2)cc1	-4%	-3%	0%	-14%	-96*
Oc1ccc(NCc2ccc(OCc3ccccc3Cl)cc2)cc1	?	.	13%	?	7
CN1CCN(c2ccc(NC(=O)c3ccc([N+](=O)[O-])o3)cc2Cl)CC1	11µM*	22µM*	0%	?	-101*
CC(C)[C@@H]1CN=C(N)N1C[C@@H]1CCCN1C[C@H](C)N1C[C@@H](Cc2ccccc2)N(CCc2ccc(Cl)c(Cl)c2)C1=N	.	0.56µM*	-3%	.	.
CS(=O)(=O)CCNCc1ccc(-c2ccc3ncnc(Nc4ccc(OCc5ccccc5)cc4)c3c2)o1	.	.	.	16µM*	.
COc1ccc(-c2nc3ccccc3o2)cc1NC(=O)COc1ccc(C(C)(C)C)cc1	.	.	4%	14%[46.1 µM]	96
CCn1c(-c2ccccc2F)nc2cc(NC(C)=O)cc(C(=O)NC(c3ccccn3)C(F)(F)F)c21 (stereo not drawn)	.	.	-10%	.	.
COc1ccc([C@@]23Oc4cc(OC)cc(OC)c4[C@]2(O)[C@H](O)[C@H](C(=O)N(C)C)[C@H]3c2ccccc2)cc1	0.11µM*	.	?	?	-98*
O=C(CCn1c(=O)c2cccn2c2cccnc21)N1CCN(c2cccc(Cl)c2)CC1	?	11µM*	?	?	-2
CCC(CC)C(=O)Nc1cccc(C(=O)Nc2ccc3c(c2)OCO3)c1	19%	7.9µM*	41%	0%	-38
COC(=O)[C@H](C)Sc1nc2c(c(=O)n(C)c(=O)n2C)n1CCC(C)C	-14%	.	.	.	.
O=[N+]([O-])c1ccccc1-c1ccc(/C=N/n2cnnc2)o1	?	.	2%	19%[14.3 µM]	1
Cc1ccc(N(C(=O)c2csnn2)C(C(=O)NC2CCCCC2)c2ccncc2)cc1 (stereo not drawn)	?	-3%	-1%	?	-64*
SMILES	MARV entry inh	HCV inhibitor	FMDV antiviral	LASV entry inh	HCMV inh
COc1ccc2nc(Nc3nc(CSc4nc5ccccc5[nH]4)cc(=O)[nH]3)nc(C)c2c1	11µM*	14µM*	?	?	-98*
Cc1cccc(OCCSc2nc3ccccc3n2CC(=O)N2CCOCC2)c1C	3%[46.1 µM]	.	-12%	-5%[46.1 µM]	-6
COc1ccc(CCNC(=O)C2CCCN(S(=O)(=O)c3ccc4c(c3)oc(=O)n4C)C2)cc1OC (stereo not drawn)	0%[46.1 µM]	.	-27%	-22%[46.1 µM]	-14
COc1cc(NC(=O)CN(c2ccc(C)cc2)S(=O)(=O)c2cccc3nonc23)cc(OC)c1	?	.	-14%	-18%[46.1 µM]	-11
CCN(CC)CCCN(C(C)=O)c1nc(-c2cc(OC)ccc2OC)cs1	?	6.3µM*	33%	17%	?
CC(=O)Nc1cccc(-c2csc(Nc3ncccn3)n2)c1	.	.	.	.	3
CCOc1ccccc1CNC(=O)c1cnc2sc(N3CCCCCC3)nn2c1=O	.	.	0%	13%[46.1 µM]	-28
CCN(c1ccccc1)S(=O)(=O)c1ccc(Cl)c(NC(=O)CNC(C)c2ccccc2)c1 (stereo not drawn)	?	?	-28%	?	-8
Cc1cccc(C)c1OCc1cc(C(=O)NCC2CCCCC2)no1	.	2%	-7%	.	?
Cc1ccccc1OCCn1c(=N)n(C(C)C)c2ccccc21	?	.	?	-24%[46.1 µM]	-69*
Cc1cc(C)c(OCCOCCn2c(-c3ccc(Cl)cc3)nc3ccccc3c2=O)c(C)c1	12%[46.1 µM]	.	8%	?	29
O=C(CSc1nnc(-c2ccccc2)o1)c1nnc(-c2ccccc2)o1	0%	-25%	-10%	13%	63
CN(C)CCCN(C(=O)/C=C/c1cccs1)c1nc2ccc(F)cc2s1	8.9µM*	-28%	-16%	-30%	?
Cc1ccc(C(C)C)cc1OCC(=O)NNC(=O)Nc1ccccc1	-13%[46.1 µM]	-16%	7%	-11%[46.1 µM]	-38
c1ccc(-c2nnc(CN3CCN(c4ccccn4)CC3)o2)cc1	16%[46.1 µM]	.	2%	0%[46.1 µM]	21
Cc1ccc(NC(=O)CCc2nc3cccnc3n2-c2ccccc2)cc1Cl	-1%[46.1 µM]	.	-22%	-18%[46.1 µM]	?
CCN1C(=O)N(C)C(c2ccccc2)C(C(C)=O)=C1C (stereo not drawn)	13%[14.2 µM]	.	.	.	.
COc1cccc(NC(=O)c2cccc(NC(=O)c3ccco3)c2)c1	.	.	6%	.	?
COC(=O)c1ccn(-c2nc(-c3ccc(Cl)cc3)cc(C(F)(F)F)n2)n1	5%[46.1 µM]	.	?	-1%[46.1 µM]	-8
COc1ccccc1CN1CC(C(=O)N2CCC(OC)CC2)CCC1=O (stereo not drawn)	10%	23%	-1%	-3%	-64*
COc1ccc([N+](=O)[O-])cc1NC(=O)CSc1nc(C)c(C)c(C)n1	3%	15%	-20%	0%	51
C/C(=N\NC(=O)c1ccc(Cn2cc(Br)cn2)o1)c1ccc(NC(=O)c2ccoc2C)cc1	?	7.1µM*	-7%	-25%	24
CCCN(CCC)CCCNC(=O)c1cn(CC)c2ccc(S(=O)(=O)N3CCc4ccccc4C3)cc2c1=O	?	?	-10%	?	-82*!
CCCc1cc(C(N)=O)c(NC(=O)c2ccoc2C)s1	-21%	7.1µM*	14%	14%	22

Source: PubChem
